Many of the other results were omitted from the sample, so hits are more common in it than they were.
KDM5B inh = blocks human KDM5B histone demethylase activity | Q9UGL1 | KDM5B demethylase, FDH-coupled NADH fluorescence (FDH is formaldehyde dehydrogenase) | Potency, µM (highest dose often 57.7 µM), hits mostly inhibitors | 220,000 compounds, 2.6% hits | AID 1347165; active means well fitted inhibition curve with a large enough effect; further: nearly all actives have a fitted effect of over 70% in size
Target sequence (Q9UGL1 whole entry, looked up): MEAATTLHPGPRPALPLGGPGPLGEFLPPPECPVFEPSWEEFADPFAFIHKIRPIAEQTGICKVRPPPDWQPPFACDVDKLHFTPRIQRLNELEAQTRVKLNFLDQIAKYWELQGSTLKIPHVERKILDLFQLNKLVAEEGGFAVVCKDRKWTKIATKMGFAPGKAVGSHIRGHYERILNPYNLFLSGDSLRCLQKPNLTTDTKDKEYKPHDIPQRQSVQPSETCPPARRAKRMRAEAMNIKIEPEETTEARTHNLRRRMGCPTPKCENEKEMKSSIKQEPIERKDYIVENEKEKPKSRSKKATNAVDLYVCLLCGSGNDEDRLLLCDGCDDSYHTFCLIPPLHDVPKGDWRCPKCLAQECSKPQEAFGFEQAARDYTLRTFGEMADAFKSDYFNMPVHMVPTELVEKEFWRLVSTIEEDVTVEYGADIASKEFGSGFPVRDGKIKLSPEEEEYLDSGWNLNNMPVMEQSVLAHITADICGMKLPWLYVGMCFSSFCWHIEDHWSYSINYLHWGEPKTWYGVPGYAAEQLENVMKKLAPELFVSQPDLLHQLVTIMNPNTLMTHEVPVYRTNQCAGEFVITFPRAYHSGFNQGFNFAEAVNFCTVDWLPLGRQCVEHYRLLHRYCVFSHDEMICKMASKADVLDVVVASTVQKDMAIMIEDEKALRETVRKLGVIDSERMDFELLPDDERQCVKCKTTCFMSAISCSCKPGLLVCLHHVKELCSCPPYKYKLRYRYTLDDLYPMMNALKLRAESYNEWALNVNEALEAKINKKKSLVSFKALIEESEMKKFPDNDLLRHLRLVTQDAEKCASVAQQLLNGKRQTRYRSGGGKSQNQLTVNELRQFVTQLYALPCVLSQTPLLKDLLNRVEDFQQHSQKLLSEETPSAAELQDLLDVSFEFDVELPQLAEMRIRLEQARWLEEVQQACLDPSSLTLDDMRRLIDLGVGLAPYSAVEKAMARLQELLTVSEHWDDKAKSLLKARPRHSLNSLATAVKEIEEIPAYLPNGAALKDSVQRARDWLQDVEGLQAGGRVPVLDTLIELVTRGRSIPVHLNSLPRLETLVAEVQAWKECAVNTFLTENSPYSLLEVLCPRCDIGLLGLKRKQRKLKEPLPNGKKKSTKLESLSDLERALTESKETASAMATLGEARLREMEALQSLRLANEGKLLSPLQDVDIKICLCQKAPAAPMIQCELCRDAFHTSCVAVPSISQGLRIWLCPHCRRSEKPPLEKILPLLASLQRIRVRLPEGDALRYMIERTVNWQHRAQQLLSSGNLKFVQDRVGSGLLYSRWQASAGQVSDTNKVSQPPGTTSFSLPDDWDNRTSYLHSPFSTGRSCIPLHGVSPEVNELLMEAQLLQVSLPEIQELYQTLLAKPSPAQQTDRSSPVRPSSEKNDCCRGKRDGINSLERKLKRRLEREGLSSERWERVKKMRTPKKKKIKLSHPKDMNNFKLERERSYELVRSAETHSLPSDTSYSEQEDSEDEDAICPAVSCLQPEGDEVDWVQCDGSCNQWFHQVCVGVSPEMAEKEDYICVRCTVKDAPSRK
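Compound dilutions met 200 nM (final) KDM5BΔAP for 10 min at room temperature before substrate addition. The substrate mix held 12.5 µM H3K4me3 with cofactors 25 µM α-ketoglutarate and 50 µM Fe²⁺. NADH signal gain over 30 min defined activity.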
A number is an active result; – = inactive; ! = a repeat was not active.

SMILES	KDM5B inh
CC(=O)N1CCC(Nc2ncccc2-c2cc(-c3ccccc3)nc3c(C)noc23)CC1	20µM
CC(C)C(=O)N1N=C(c2cc(Cl)ccc2Cl)CC1c1ccc2nccnc2c1 (stereo not given)	–
N#Cc1ccc(C(=O)NCCSC(F)(F)F)cc1	–
CC(C)c1ccc(-c2cc(=O)c3cc(NC(=O)CCc4cc(Cl)no4)ccc3o2)cc1	–
COc1cccc(C2C(C(=O)Nc3ccccc3)=C(C)Nc3nc(SC)nn32)c1OC (stereo not given)	–
Cc1scc(C(=O)Nc2ccc3c(c2)CCC3)c1C	–
N#C/C(=C/c1ccc(C#N)cc1)c1nc2ccccc2[nH]1	–
CCn1cnnc1CC1CCN(C(=O)c2ccc3ccccc3n2)C1 (stereo not given)	–
CN1CCCN(S(=O)(=O)c2ccc(C(F)(F)F)cc2)c2ccccc21	14µM
COc1ccc(CNc2cc3c(cn2)CN(Cc2ccccc2)CCN3)cc1OC	–
Cc1cn2nc(C(=O)NCc3ccccn3)cc2c(N2CCCC2)n1	–
CCc1ccc(N2CC(c3noc(-c4cc(F)cc(F)c4)n3)CC2=O)cc1 (stereo not given)	–
Cc1cn2nc(C(=O)NCc3ccccc3Cl)cc2c(N2CCCC2)n1	–
N#Cc1ccccc1COC(=O)c1ccc(N2CCOCC2)nc1	–
O=[S+]([O-])(c1cccc(C(F)(F)F)c1)N1CCN(c2nc3ncccc3o2)CC1	–
N#Cc1cccc(Oc2cccc(-c3cnc4ccccc4n3)c2)c1C#N	–
CCOC(=O)c1oc2cc(OCC(=O)c3ccccc3)ccc2c(=O)c1-c1ccc2c(c1)OCCO2	–
Cc1cccc(C(=O)NC(Nc2cc(C)ccc2C)C(Cl)(Cl)Cl)c1 (stereo not given)	–
Cc1ccc(NC(=O)CCl)cc1C	–
O=C(O)c1ccc(/C=C/c2nc3cc(Cl)ccc3s2)cc1	–
CC(C)C[C@@H]1N[C@H](C(=O)N2CCOCC2)Cc2cn(CC3CC3)c3cccc1c23	35.5µM
Cc1cccc(NC(=O)N2CCC(OC3CCN(S(C)(=O)=O)CC3)CC2)c1C	–
CCC[C@H]1CN(CCCOc2ccc(C(N)=O)cc2)C[C@@H]1NC(C)=O	–
Cc1noc(-c2cccc(F)c2)c1C(=O)NCCc1cccc(Cl)c1	–
COCCn1c(=O)n([C@H]2CCCN(C(=O)c3cc(C)nn3C)C2)c2ncccc21	–
SMILES	KDM5B inh
O=C(C[C@@H]1CCNC[C@@H]1Cc1cc(CC2CCCCC2)on1)NCc1ccccc1	–
Cc1ccc([S+](=O)([O-])N2CCC3(CCN(Cc4cccs4)c4ccccc4O3)CC2)cc1	–
O=C(c1cccc(Cl)c1)N1CCCC(n2cc(-c3nc(-c4ccccc4)no3)nn2)C1 (stereo not given)	–
O=C1N[C@H](CC(=O)N2CCN(c3ccccn3)CC2)C(=O)Nc2ccccc21	28µM
CC(C)(Oc1nn(CCN2CCOCC2)c2ccccc12)C(=O)NCCc1ccccc1	–
COc1ccc(CN2CCN(Cc3ccc(OCc4ccncc4)cc3)CC2)cc1	–
COc1ccc(-c2ccnc3[nH]n(-c4ccccc4)c(=O)c23)cc1	–
COC1CCN(c2ccc(-c3nc(COc4ccccc4)no3)cn2)CC1	28µM
O=C(O)C1CCN(C(=O)Cn2ccc3c(Cl)cccc32)CC1	–
Cc1cccc(C(=O)NCC2Cn3cccc3C(=O)N2C)c1 (stereo not given)	–
CC(C)NC(=O)C1CCc2nnc(CNC(=O)C3CC3)n21 (stereo not given)	–
COc1ccccc1C(=O)Nc1ccc2oc(-c3cccc(I)c3)nc2c1	–
COc1ccc(-c2cc(C(=O)NCCc3cnc[nH]3)c3c(c2)N(C)CCO3)cn1	28.2µM
O=c1c2nc(-c3ccccc3)ccc2ncn1-c1ccccc1	40µM
Cc1ccc(C)c(N2CCN(C(=O)c3cc4n(n3)CC(c3ccc(Cl)cc3)OC4)CC2)c1 (stereo not given)	–
COc1ccccc1CCC(=O)NC1CCN(c2cc(-c3ccccc3)[nH]n2)CC1	–
Cc1ccc2c(C(=O)O)cc(-c3ccncc3)nc2c1C	–
Cc1cn2c(=O)cc(COc3ccc(C(C)(C)C)cc3)nc2s1	–
CC(C)(CNC(=O)C1(c2ccccc2)CC1)C(N)=O	–
COc1ccc(C(=O)N2CCC3(CC2)N=C(c2cccc(Br)c2)NO3)cc1F	–
COc1ccc(C(=O)NC2CCN(CC(=O)NCc3cccc(OC)c3)CC2)cc1	–
CN1CCN(Cc2ccc(Nc3cnc4ccc(N5CCOCC5)nn34)cc2)CC1	–
Cc1ccc(-c2nnc3ccc(NC4CCC4)nn23)nc1	–
CCC1c2ccsc2CCN1C(=O)C1CCN(S(=O)(=O)c2ccc(C(C)=O)cc2)CC1 (stereo not given)	–
O=C(c1ccccc1OCc1nc(-c2ccccc2)no1)N1CCC(N2CCCCC2)CC1	–
SMILES	KDM5B inh
COc1ccc(CCNC(=O)c2nc(SCc3ccccc3F)ncc2Cl)cc1OC	–
COc1ccc(-c2nc(-c3nnn4c3COC(c3ccccc3Cl)C4)no2)cc1F (stereo not given)	12.6µM
CCC(=O)Nc1ccc(-c2csc(NCCN(CC)CC)n2)cc1	–
COc1ccc(-c2nc3c(c(=O)[nH]2)CCN(C(=O)Cc2c[nH]c4ccccc24)C3)cc1	–
Cn1c(-c2ccc(Cl)cc2Cl)cc2ccccc21	–
Fc1ccc(-c2[nH]ncc2CNCc2cccc(Cn3cccn3)c2)cc1	–
COc1ccc(C(=O)C(C(=O)C(F)(F)F)C23CC4CC(CC(C4)C2)C3)cc1OC (stereo not given)	–
O=C(c1nc2c(o1)CCN(Cc1cccc(F)c1)CC2)N1CCOCC1	–
CN1CCC(Cn2ccc3c(N4CCOCC4)nc(-c4cccc(N5CCOCC5)c4)cc32)CC1	–
Cc1nn2c(c1-c1ccccc1C(C)C)N(C(=O)c1cccnc1)CCC2	–
CCn1nc(C(=O)N(Cc2ccc(OC)cc2)C(C)Cc2cccs2)c2ccccc2c1=O (stereo not given)	–
COc1ccc(NC(=O)Cn2c(N(C)Cc3ccccc3)nc(C)cc2=O)cc1	–
O=C(CCn1ccc2ccccc21)NC1CCCCCC1	–
Cc1ccc(-c2ccc3nnc(CNC(=O)C4(c5ccccc5)CC4)n3n2)cc1	28µM
COCC(=O)Nc1ccc(-c2noc([C@@H]3CCCN3Cc3ccc(NC(C)=O)cc3)n2)cn1	–
O=C(COc1cccc(Br)c1)NCCc1c[nH]c2ccccc12	–
C=CCN(CC=C)Cc1nnc2cc(-c3nc(-c4ccccc4)no3)ccn12	25.1µM
CCCOc1nccnc1NC1CCN(S(=O)(=O)C2CC2)CC1	16µM
CC(C)CCN1CCC(O)(c2csc(CN3CCN(c4ccccn4)CC3)n2)CC1	–
COCCN1CCC(CN(Cc2ccncc2)C(=O)c2csc(C)n2)CC1	–
COCCOC1CN(C2CCN(Cc3ccccc3)CC2)C12CCCCC2 (stereo not given)	–
Cc1ccc2nc(-c3ccc(C)s3)cc(C(=O)NCCN3CCOCC3)c2c1	–
O=c1c(-c2ccccc2)nnc2sc(-c3cccc(F)c3)nn12	–
CC(C)n1cc(-c2cc(C(=O)N3CCC(C)(C)C3)c3ccc(F)cc3n2)cn1	32µM
Cc1ccc(C(=O)C2CCCCC2)cc1	–
SMILES	KDM5B inh
COc1ccc(CC(=O)N2CCC3(CC2)CN([S+](=O)([O-])c2ccccc2)CCO3)cc1	–
COc1ccc(CCNC(=O)c2c(C)noc2-c2ccccc2Cl)cc1OC	–
COCCn1cnc2ccc(-c3ccc4c(c3)OCO4)nc2c1=O	–
CN(C)CCNC(=O)C1(C)CN(Cc2ccccc2)Cc2ccc(N3CCOCC3)nc21 (stereo not given)	35.5µM
Cc1ccc(-c2ccc3nnc(CNC(=O)C4CC4)n3n2)cc1	14.1µM
COCCCNc1nc2c([S+](=O)([O-])c3ccc(OC)cc3)nnn2c2ccccc12	31.6µM
